Records with an inconclusive call do not appear. Calls of active or inactive are those of the source. Calls come from the whole dose curve; as a rule, active = well fitted curve in the direction sought with a large enough effect in the repeat runs; inconclusive = weak or mixed curves; inactive = no such curve, though single readings can be large; an effect the other way counts as inactive or inconclusive.
Legend:
[1] = A CellTox Green Cytotoxicity Assay to monitor cytotoxicity in HEK293 cells - 40 hour (AID 1224871); note: nearly all actives have a fitted effect of over 45% in size
Outline: (§1)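 Cells (HEK293, 600/well) and dye reagent are dispensed together. After 5 h at 37 C, 23 nL compound is pinned in. Plates stay at 37 C for 40 h with fluorescence read at 0h, 8h, 16h, 24h, 32h and 40h.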

[2] = qHTS RealTime-Glo MT Cell Viability Assay in HEK293 cells - 16 hour (AID 1224872); note: top concentration of the series differs between compounds; nearly all actives have a fitted effect of over 50% in size
Outline: (§2)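 Reads taken at 0, 8, 16, 24, 32 and 40 h from the same wells. HEK293 cells (600/well) carried RealTime-Glo reagents from seeding, with compound added after a 5 h settle at 37 C.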

[3] = qHTS RealTime-Glo MT Cell Viability Assay in HepG2 cells - 8 hour (AID 1224873); note: nearly all actives have a fitted effect of over 55% in size
Outline: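 HepG2 cells (600/well) mixed with RealTime-Glo MT reagent, settled 5 h at 37 C/5% CO2 before compound addition. Nonlytic NanoLuc luminescence from viable-cell prosubstrate reduction read repeatedly during 40 h treatment at 37 C.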

[4] = qHTS RealTime-Glo MT Cell Viability Assay in HEK293 cells - 40 hour (AID 1224874); settings: RealTime-Glo luminescence; max response: stronger effect = lower value; note: nearly all actives have a fitted effect of over 50% in size
Outline: (§3)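 Real-time viability in HEK293: signal arises when living cells convert a prosubstrate for NanoLuc in the medium, so luminescence tracks viable cell number. Compound (23 nL, DMSO) added 5 h post-seeding; kinetic reads at 0–40 h, 37 C.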

[5] = A CellTox Green Cytotoxicity Assay to monitor cytotoxicity in HEK293 cells - 24 hour (AID 1224875); note: series mostly up to about 77 µM; nearly all actives have a fitted effect of over 45% in size
Outline: as §1

[6] = A CellTox Green Cytotoxicity Assay to monitor cytotoxicity in HepG2 cells - 16 hour (AID 1224876); note: nearly all actives have a fitted effect of over 45% in size
Outline: (§4)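 Cells and non-lytic dye reagent are dispensed together (600 HepG2 cells/well) and incubated 5 h before DMSO compound transfer. Kinetic fluorescence is then recorded in the same wells during 40 h at 37 C.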

[7] = qHTS RealTime-Glo MT Cell Viability Assay in HepG2 cells - 32 hour (AID 1224877); note: nearly all actives have a fitted effect of over 55% in size
Outline: (§5)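 HepG2 suspension premixed with RealTime-Glo reagents is plated at 600 cells per well and left 5 h at 37 C/5% CO2. Compounds in DMSO then go in, and bioluminescence reflecting viable cell number is recorded over 40 h.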

[8] = A CellTox Green Cytotoxicity Assay to monitor cytotoxicity in HepG2 cells - 24 hour (AID 1224878); note: nearly all actives have a fitted effect of over 45% in size
Outline: as §4

[9] = A CellTox Green Cytotoxicity Assay to monitor cytotoxicity in HepG2 cells - 40 hour (AID 1224879); note: nearly all actives have a fitted effect of over 40% in size
Outline: as §4

[10] = qHTS RealTime-Glo MT Cell Viability Assay in HEK293 cells - 0 hour (AID 1224880)
Outline: as §3

[11] = A CellTox Green Cytotoxicity Assay to monitor cytotoxicity in HEK293 cells - 32 hour (AID 1224881); note: nearly all actives have a fitted effect of over 40% in size
Outline: as §1

[12] = A CellTox Green Cytotoxicity Assay to monitor cytotoxicity in HepG2 cells - 0 hour (AID 1224882); note: nearly all actives have a fitted effect of over 35% in size
Outline: as §4

[13] = A CellTox Green Cytotoxicity Assay to monitor cytotoxicity in HepG2 cells - 32 hour (AID 1224883); note: nearly all actives have a fitted effect of over 50% in size
Outline: as §4

[14] = A CellTox Green Cytotoxicity Assay to monitor cytotoxicity in HEK293 cells - 8 hour (AID 1224884); note: nearly all actives have a fitted effect of over 35% in size
Outline: as §1

[15] = qHTS RealTime-Glo MT Cell Viability Assay in HepG2 cells - 16 hour (AID 1224885); note: nearly all actives have a fitted effect of over 50% in size
Outline: as §5

[16] = qHTS RealTime-Glo MT Cell Viability Assay in HEK293 cells - 24 hour (AID 1224886)
Outline: as §2

[17] = qHTS RealTime-Glo MT Cell Viability Assay in HEK293 cells - 8 hour (AID 1224887)
Outline: as §3

[18] = A CellTox Green Cytotoxicity Assay to monitor cytotoxicity in HEK293 cells - 16 hour (AID 1224888); note: nearly all actives have a fitted effect of over 35% in size
Outline: as §1

[19] = qHTS RealTime-Glo MT Cell Viability Assay in HepG2 cells - 0 hour (AID 1224889); note: nearly all actives have a fitted effect of over 50% in size
Outline: as §5

[20] = A CellTox Green Cytotoxicity Assay to monitor cytotoxicity in HepG2 cells - 8 hour (AID 1224890); note: nearly all actives have a fitted effect of over 45% in size
Outline: as §4
% is set by controls: 0 for no effect and ±100 for the full control effect.

CCC(=O)OCc1ccccc1
inactive: Potency [1] | Potency [2] | outcome [3] | max response [4] -6.18% | outcome [5] | outcome [6] | Potency [7] | outcome [8] | Potency [9] | Potency [10] | outcome [11] | Potency [12] | Potency [13] | outcome [14] | outcome [15] | Potency [16] | Potency [17] | outcome [18] | Potency [19] | outcome [20]

CCOc1ccc2nc(S(N)(=O)=O)sc2c1
inactive: Potency [1] | Potency [2] | outcome [3] | max response [4] 6.72% | outcome [5] | outcome [6] | Potency [7] | outcome [8] | Potency [9] | Potency [10] | outcome [11] | Potency [12] | Potency [13] | outcome [14] | outcome [15] | Potency [16] | Potency [17] | outcome [18] | Potency [19] | outcome [20]

CN(C)CCCCCCN(C)C
inactive: Potency [1] | Potency [2] | outcome [3] | max response [4] -6% | outcome [5] | outcome [6] | Potency [7] | outcome [8] | Potency [9] | Potency [10] | outcome [11] | Potency [12] | Potency [13] | outcome [14] | outcome [15] | Potency [16] | Potency [17] | outcome [18] | Potency [19] | outcome [20]

CC(=O)NC(=O)c1ccccc1O
inactive: Potency [1] | Potency [2] | outcome [3] | max response [4] 7.94% | outcome [5] | outcome [6] | Potency [7] | outcome [8] | Potency [9] | Potency [10] | outcome [11] | Potency [12] | Potency [13] | outcome [14] | outcome [15] | Potency [16] | Potency [17] | outcome [18] | Potency [19] | outcome [20]

O=C1CCCCCCCCCCCCCCO1
inactive: Potency [1] | Potency [2] | outcome [3] | max response [4] 0.109% | outcome [5] | outcome [6] | Potency [7] | outcome [8] | Potency [9] | Potency [10] | outcome [11] | Potency [12] | Potency [13] | outcome [14] | outcome [15] | Potency [16] | Potency [17] | outcome [18] | Potency [19] | outcome [20]

C[N+]1(C)CCCC(OC(=O)C(O)(c2ccccc2)c2ccccc2)C1 (stereo not drawn)
inactive: Potency [1] | Potency [2] | outcome [3] | max response [4] -4.47% | outcome [5] | outcome [6] | Potency [7] | outcome [8] | Potency [9] | Potency [10] | outcome [11] | Potency [12] | Potency [13] | outcome [14] | outcome [15] | Potency [16] | Potency [17] | outcome [18] | Potency [19] | outcome [20]

CCOC(=O)COc1cc(-n2ncc(C(F)(F)F)c(C)c2=O)c(F)cc1Cl
inactive: Potency [1] | Potency [2] | outcome [3] | max response [4] -4.34% | outcome [5] | outcome [6] | Potency [7] | outcome [8] | Potency [9] | Potency [10] | outcome [11] | Potency [12] | Potency [13] | outcome [14] | outcome [15] | Potency [16] | Potency [17] | outcome [18] | Potency [19] | outcome [20]

COc1ccccc1OCC1CNC(=O)O1 (stereo not drawn)
inactive: Potency [1] | Potency [2] | outcome [3] | max response [4] 8.57% | outcome [5] | outcome [6] | Potency [7] | outcome [8] | Potency [9] | Potency [10] | outcome [11] | Potency [12] | Potency [13] | outcome [14] | outcome [15] | Potency [16] | Potency [17] | outcome [18] | Potency [19] | outcome [20]

CCOC(=O)C(=O)CCCCCCl
inactive: Potency [1] | Potency [2] | outcome [3] | max response [4] 4.01% | outcome [5] | outcome [6] | Potency [7] | outcome [8] | Potency [9] | Potency [10] | outcome [11] | Potency [12] | Potency [13] | outcome [14] | outcome [15] | Potency [16] | Potency [17] | outcome [18] | Potency [19] | outcome [20]

C[C@@H]1C[C@H]2[C@@H]3C[C@H](F)C4=CC(=O)C(Cl)=C[C@]4(C)[C@@]3(F)[C@@H](O)C[C@]2(C)[C@@]1(O)C(=O)CO
inactive: Potency [1] | Potency [2] | outcome [3] | max response [4] -27.2% | outcome [5] | outcome [6] | Potency [7] | outcome [8] | Potency [9] | Potency [10] | outcome [11] | Potency [12] | Potency [13] | outcome [14] | outcome [15] | Potency [16] | Potency [17] | outcome [18] | outcome [20]

COCCOC[C@H](CC1(C(=O)NC2CCC(C(=O)O)CC2)CCCC1)C(=O)Oc1ccc2c(c1)CCC2 (stereo partly drawn)
inactive: Potency [1] | Potency [2] | outcome [3] | max response [4] 5.36% | outcome [5] | outcome [6] | Potency [7] | outcome [8] | Potency [9] | Potency [10] | outcome [11] | Potency [12] | Potency [13] | outcome [14] | outcome [15] | Potency [16] | Potency [17] | outcome [18] | Potency [19] | outcome [20]

CC(=O)Oc1cccc(C)c1
inactive: Potency [1] | Potency [2] | outcome [3] | max response [4] 2.59% | outcome [5] | outcome [6] | Potency [7] | outcome [8] | Potency [9] | Potency [10] | outcome [11] | Potency [12] | Potency [13] | outcome [14] | outcome [15] | Potency [16] | Potency [17] | outcome [18] | outcome [20]

O=[N+]([O-])c1cncn1CCN1CCOCC1
inactive: Potency [1] | Potency [2] | outcome [3] | max response [4] -2.63% | outcome [5] | outcome [6] | Potency [7] | outcome [8] | Potency [9] | Potency [10] | outcome [11] | Potency [12] | Potency [13] | outcome [14] | outcome [15] | Potency [16] | Potency [17] | outcome [18] | Potency [19] | outcome [20]

O=C(O)c1cc(C(=O)O)cc(C(=O)O)c1
inactive: Potency [1] | Potency [2] | outcome [3] | max response [4] 16.8% | outcome [5] | outcome [6] | Potency [7] | outcome [8] | Potency [9] | Potency [10] | outcome [11] | Potency [12] | Potency [13] | outcome [14] | outcome [15] | Potency [16] | Potency [17] | outcome [18] | Potency [19] | outcome [20]
